Assay results taken from PubChem BioAssay AID977606 (Broad Institute, 2014).
About 430 (29%) of roughly 1,500 compounds were called active. The rule behind the calls is not given here. The list is a sample of the results. Measured potencies and affinities stand elsewhere.

Assay: insulin secretion activators without glucose, dose response, counter-screen for glucose-dependent insulin secretion activators, cell-based, INS-1E, Gaussia luciferase, luminescence, cherry-pick (AID 977606);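 note: 0% = median of neutral control wells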
Details: INS-1E Gaussia luciferase insulin secretion, no glucose, 100% = twice neutral-control luminescence; series mostly up to 35 µM; activation: at the top concentration

| SMILES | activation |
| --- | --- |
| O=C(CCCC(=O)c1ccccc1)NCc1ccccc1 | 6.76% (inactive) |
| O=C(CCc1nc2ccccc2c(=O)[nH]1)NNC(=O)c1cccc(Cl)c1 | -7.41% (inactive) |
| CCCn1c(=O)c(C(=O)NCc2ccccc2)c(O)c2ccccc21 | -13.3% (inactive) |
| CCOc1ccc(CCNC(=O)COC(=O)c2nccnc2N)cc1OCC | -10.8% (inactive) |
| COc1ccccc1C(C)NS(=O)(=O)c1ccc(Cl)nc1 (stereo unspecified) | 1.68% (inactive) |
| CN(C)CCCN(C(=O)CCOc1ccccc1)c1nc2ccc(F)cc2s1 | 31.2% (inactive) |
| COc1ccc(S(=O)(=O)N2CCC(C(=O)NCc3ccccn3)CC2)cc1OC | 11.7% (inactive) |
| COc1cc2c(cc1OC)CN(C(=O)CNS(=O)(=O)c1ccc(C)c(C)c1)CC2 | -0.552% (inactive) |
| Cc1ccc(-c2[nH]nc3c2C(c2cccnc2)C(C#N)=C(N)O3)cc1 (stereo unspecified) | -7.15% (inactive) |
| CC(=O)c1c(O)c2cccc3c2n(c1=O)CCC3 | 23% (inactive) |
| O=C(NCCC1CCCCN1S(=O)(=O)c1ccc(F)cc1)C(=O)NCc1cccnc1 (stereo unspecified) | -6.46% (inactive) |
| Cc1cccnc1NC(=O)c1ccc(S(=O)(=O)N2CCCCC2)cc1 | 1.48% (inactive) |
| CCOc1ccc(NC(=O)[C@@H](NC(=O)OCc2ccccc2)[C@@H](C)CC)cc1 | 63.9% (inactive) |
| CCOc1cc(OCC)cc(C(=O)Nc2cccnc2)c1 | -5.89% (inactive) |
| Cc1ccc2c(=O)cc(C(=O)NC3CCS(=O)(=O)C3)oc2c1C (stereo unspecified) | -3.07% (inactive) |
| CCOC(=O)N1CCN(C(=O)COc2ccccc2OC)CC1 | 10.9% (inactive) |
| CN1CCCCCC1C(=O)N1CCC(N2CCC(C(=O)N3CCOCC3)CC2)CC1 (stereo unspecified) | 7.18% (inactive) |
| C/C(=N/NC(=O)c1ccc(Br)s1)c1ccncc1 | 4.11% (inactive) |
| Cc1ccc(C(=O)Nc2cccc(C(=O)N/N=C/c3ccc(F)cc3)c2)cc1 | 9.11% (inactive) |
| C/C(=N/NC(=O)c1ccc(Br)o1)c1ccncc1 | 17.2% (inactive) |
| O=C(Nc1ncn[nH]1)c1ccc(Cl)c(Cl)c1 | -8.6% (inactive) |
| COc1ccc(CC(=O)N2CCc3cc(OC)c(OC)cc3C2)cc1 | -13.2% (inactive) |
| COc1cccc(-n2c(=O)c3ccccc3n(CC(=O)NCC3CCCO3)c2=O)c1 (stereo unspecified) | -5.02% (inactive) |
| O=S(=O)(c1ccc(-c2csc(Nc3ccc(Br)cc3)n2)cc1)N1CCCC1 | 16.7% (inactive) |

| SMILES | activation |
| --- | --- |
| O=c1[nH]nc(-c2ccc(F)cc2)cc1Cc1cccs1 | 10% (inactive) |
| CCOCC(=O)Nc1c(C(=O)OCC)oc2ccccc12 | -1.44% (inactive) |
| CCCCNC(=O)c1ccccc1NC(=O)C1=C(C)OCCS1 | 1.2% (inactive) |
| CCCCNC(=O)C1(C)CCN1C(=O)Cc1cccc2ccccc12 (stereo unspecified) | 6.5% (inactive) |
| COc1ccc(CNC(=O)CN2C(=O)NC3(CCCCCC3)C2=O)cc1 | -21.9% (inactive) |
| CCOC(=O)C1=C(COC(=O)c2cccs2)NC(=O)NC1C (stereo unspecified) | -0.795% (inactive) |
| CCOc1ccc(CCNC(=O)COC(=O)c2cccc(N(C)C)c2)cc1OCC | -30.4% (inactive) |
| O=S(=O)(NCc1ccccc1)c1ccc(-n2cccn2)cc1 | -7.58% (inactive) |
| CCCCc1nc(N)c(C#N)c(-c2ccco2)c1CCC | 37.6% (inactive) |
| CC(C)n1cc(/C(N)=N/O)c(=O)n(Cc2ccccc2)c1=O | -1.49% (inactive) |
| CCCc1nc(N)sc1C(=O)OCC | -20% (inactive) |
| Cc1nc2ccccc2c2nc(NC(=O)C(F)(F)F)nn12 | -14.6% (inactive) |
| COC(=O)C[C@@H]1C=C[C@H](NC(=O)Cc2ccccn2)[C@@H](CO)O1 | 1.47% (inactive) |
| CCCOC(=O)Nc1ccc(S(=O)(=O)Nc2ncccn2)cc1 | -0.934% (inactive) |
| CCCc1cc(=O)oc2cc(C)cc(OCC(=O)Nc3ccc(S(N)(=O)=O)cc3)c12 | 52.8% (inactive) |
| Cn1cc(Br)c(C(=O)NNC(=O)c2ccccc2)n1 | 9.54% (inactive) |
| Cc1[nH]n(-c2ccc(Br)cc2)c(=O)c1/C=N/NC(=O)c1ccccc1 | -20% (inactive) |
| O=S(=O)(c1ccc(NCCCO)nc1)N1CCOCC1 | -4.23% (inactive) |
| CCOc1ncccc1C(=O)OCC(=O)NCCc1ccc(S(N)(=O)=O)cc1 | -1.58% (inactive) |
| CCOC(=O)c1cn(-c2ccccc2)nc1-c1ccncc1 | 16.9% (inactive) |
| COCCNc1nc(NCCCN(C)C)c2sccc2n1 | -7.39% (inactive) |
| CCCc1nnc2n1N=C(c1ccc(OC)c(OC)c1)CS2 | -7.53% (inactive) |
| O=S(=O)(c1cccs1)N1CN(C2CCCCC2)c2nc3ccccc3nc21 | -1.77% (inactive) |
| Cc1nc(N)c(C#N)c(-c2cccnc2)c1-c1ccccc1 | -1.76% (inactive) |

| SMILES | activation |
| --- | --- |
| C=CCN1C(=O)c2n[nH]c(COC)c2C1c1ccc(F)cc1 (stereo unspecified) | 28.3% (inactive) |
| O=C1NC(c2ccccc2)c2c(-c3ccccc3)n[nH]c21 (stereo unspecified) | 4.52% (inactive) |
| CNC(=O)C(=O)NCC1OCCCN1S(=O)(=O)c1ccc(F)cc1C (stereo unspecified) | 6.38% (inactive) |
| COc1ccc(-c2ocnc2C(=O)Nc2ccc(N3CCOCC3)cc2N2CCOCC2)cc1OC | -16.6% (inactive) |
| O=C(Cc1ccsc1)NNC(=O)c1ccccc1Cl | -8.88% (inactive) |
| C/C=C1\COC(C(=O)NCc2ccccc2)(C(F)(F)F)C=C1C=C(C)C (stereo unspecified) | 12.9% (inactive) |
| CCC(CC)NC(=O)CN1CCN(S(=O)(=O)c2cccs2)CC1 | -5.53% (inactive) |
| COc1ccc(CCNC(=O)CCCc2nnc3n(C)c(=O)c4sccc4n23)cc1OC | 20.7% (inactive) |
| Cc1cc(Oc2cccnc2)ccc1NC(=O)Cc1cn(C)c2ccccc12 | -5.92% (inactive) |
| Cc1ccc2c(c1)N(C(C)C(=O)NCc1cccs1)C(=O)CO2 (stereo unspecified) | -11.5% (inactive) |
| CCCn1c(C)cc(C)c(C#N)c1=O | 2.75% (inactive) |
| COc1ccccc1-c1cnc2c(c1)C(=O)N([C@H](C)CO)C[C@@H](C)[C@@H](CN(C)C(C)=O)O2 | 33.6% (inactive) |
| C[C@H]1CN([C@@H](C)CO)C(=O)c2cc(C#CCc3ccccc3)cnc2O[C@@H]1CN(C)C(=O)C1CC1 | -25.5% (inactive) |
| COCC(=O)N(C)C[C@H]1Oc2cc(Br)ccc2S(=O)(=O)N([C@H](C)CO)C[C@H]1C | -3% (inactive) |
| C[C@H](CO)N1C[C@H](C)[C@@H](CN(C)C(=O)CC2CC2)Oc2cc(C#CC(C)(C)O)ccc2S1(=O)=O | 18% (inactive) |
| Cc1c(P(=S)(c2ccccc2)c2ccccc2)[n+]2ccccc2n1C/C=C/c1ccccc1 | 35.7% (inactive) |
| COc1cc2c(cc1OC)-c1cc(Nc3ccccc3Br)nc(=O)n1CC2 | -12.7% (inactive) |
| CCNc1nc(C)nc2c1oc1ccccc12 | -3.38% (inactive) |
| O=C(COC(=O)c1ncc(Cl)c(Cl)c1Cl)NC1CCS(=O)(=O)C1 (stereo unspecified) | -6.54% (inactive) |
| Fc1ccccc1-c1nnc2ccc3ccccc3n12 | -4.34% (inactive) |
| O=c1c2ccccc2nnn1Cc1ccccc1 | -13.8% (inactive) |
| CCc1nc2n[nH]c(N)c2c2c1CCCC2 | 15.9% (inactive) |
| COCCNc1nc(NCCCN2CCCC2=O)c2sccc2n1 | 0.526% (inactive) |
